PubChem BioAssay (EPA / NIEHS)
Calls of active or inactive are those of the source. Rule for the calls: active = hit-call score of the fitted dose curve at least 0.9, where 1 is the maximum; inactive = score below 0.9.

Assays:
Settings in all cases: mRNA level, 48 h; actives raise or lower the signal
[1] = read-out: ABC Transporter (ABCB1), ABCB1 (gene 5243); experiment: LTEA_HepaRG_ABCB1: Life Technologies and Expression Analysis (LTEA) Assay for ABC Transporter (ABCB1) using HepaRG (AID 2283460)
In short: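 Human liver HepaRG line treated 48 h with up to 100 uM compound (eight half-log points, 0.5% DMSO); ABCB1 mRNA change fitted bidirectionally against DMSO controls.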

[2] = read-out: growth arrest and DNA damage 45 (GADD45B), GADD45B (gene 4616); experiment: LTEA_HepaRG_GADD45B: Life Technologies and Expression Analysis (LTEA) Assay for growth arrest and DNA damage 45 (GADD45B) using HepaRG (AID 2283461)
In short: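 HepaRG, ~100,000 cells/well, 48 h plating; serum-free induction medium; cpd 100 uM top, half-log x8, 0.5% DMSO, duplicate, 48 h; lysis in RLT, RNA isolation, qRT-PCR; norm ACTB/GAPDH/POLR2A; bidirectional fit vs DMSO.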

[3] = read-out: ABC Transporter (ABCC3), ABCC3 (gene 8714); experiment: LTEA_HepaRG_ABCC3: Life Technologies and Expression Analysis (LTEA) Assay for ABC Transporter (ABCC3) using HepaRG (AID 2283462)
In short: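 Human HepaRG, 48 h dosing, 8-pt half-log series from 100 uM, 0.5% DMSO vehicle, duplicates. ABCC3 mRNA by TaqMan qRT-PCR, housekeeping-normalized; bidirectional curve fit vs DMSO.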

[4] = read-out: ABC Transporter (ABCB11), ABCB11 (gene 8647); experiment: LTEA_HepaRG_ABCB11: Life Technologies and Expression Analysis (LTEA) Assay for ABC Transporter (ABCB11) using HepaRG (AID 2283463)
In short: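 Using HepaRG cultures held in 0.5% DMSO, chemicals were tested at half-log dilutions from 100 uM for 48 h. Induction or suppression of ABCB11 mRNA, normalized to ACTB, GAPDH and POLR2A, was fitted bidirectionally against vehicle.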

[5] = read-out: ABC Transporter (ABCC2), ABCC2 (gene 1244); experiment: LTEA_HepaRG_ABCC2: Life Technologies and Expression Analysis (LTEA) Assay for ABC Transporter (ABCC2) using HepaRG (AID 2283464)
In short: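 HepaRG, 48 h post-plating; serum-free induction medium; cpd 8-pt, 100 uM top, half-log, 0.5% DMSO, duplicate, 48 h. Readout: ABCC2 mRNA by qRT-PCR, norm. ACTB/GAPDH/POLR2A. Bidirectional fit vs DMSO baseline.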

[6] = read-out: Broad substrate specificity ATP-binding cassette transporter ABCG2 (Homo sapiens) (UniProt Q9UNQ0); experiment: LTEA_HepaRG_ABCG2: Life Technologies and Expression Analysis (LTEA) Assay for ABC Transporter (ABCG2) using HepaRG (AID 2283465)
In short: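 Gene expression of ABCG2 in HepaRG liver cells is quantified by qRT-PCR following 48 h exposure across an eight-point series topping at 100 uM. Values come from bidirectional fitting relative to DMSO vehicle.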

[7] = read-out: ATP-citrate lyase (ACLY), ACLY (gene 47); experiment: LTEA_HepaRG_ACLY: Life Technologies and Expression Analysis (LTEA) Assay for ATP-citrate lyase (ACLY) using HepaRG (AID 2283466)
In short: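 ACLY expression changes in human HepaRG liver cells are quantified by qRT-PCR after 48 h exposure to test chemicals (maximum 100 uM, half-log steps). Values are fitted in both directions relative to 0.5% DMSO vehicle.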

[8] = read-out: Peroxisomal acyl-coenzyme A oxidase 1 (ACOX1) gene, ACOX1 (gene 51); experiment: LTEA_HepaRG_ACOX1: Life Technologies and Expression Analysis (LTEA) Assay for Peroxisomal acyl-coenzyme A oxidase 1 (ACOX1) gene using HepaRG (AID 2283467)
In short: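 Human HepaRG hepatic cultures, 48 h treatment with test chemicals up to 100 uM. ACOX1 expression read by qRT-PCR relative to 0.5% DMSO vehicle.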

[9] = read-out: Alkaline Phosphatase, Placental (ALPP) gene, ALPP (gene 250); experiment: LTEA_HepaRG_ALPP: Life Technologies and Expression Analysis (LTEA) Assay for Alkaline Phosphatase, Placental (ALPP) gene using HepaRG (AID 2283468)
In short: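 HepaRG, 48 h plating then 48 h dosing, serum-free induction medium, 0.5% DMSO. 8 conc, half-log, max 100 uM, duplicates. Endpoint: ALPP transcript by qRT-PCR, housekeeping-normalized; gain or loss fitted vs DMSO.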

[10] = read-out: Bcl-2 (BAD) gene, BAD (gene 572); experiment: LTEA_HepaRG_BAD: Life Technologies and Expression Analysis (LTEA) Assay for Bcl-2 (BAD) gene using HepaRG (AID 2283469)
In short: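 Activity values reflect up- or down-regulation of BAD mRNA in human HepaRG hepatic cells treated 48 h in serum-free medium, with eight-point half-log dosing capped at 100 uM and 0.5% DMSO vehicle.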

[11] = read-out: Bcl-2 (BAX) gene, BAX (gene 581); experiment: LTEA_HepaRG_BAX: Life Technologies and Expression Analysis (LTEA) Assay for Bcl-2 (BAX) gene using HepaRG (AID 2283470)
In short: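 Human HepaRG cells treated in duplicate for 48 h across eight concentrations (max 100 uM, 0.5% DMSO); BAX expression measured by qRT-PCR.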

[12] = read-out: adenosine kinase (ADK) gene, ADK (gene 132); experiment: LTEA_HepaRG_ADK: Life Technologies and Expression Analysis (LTEA) Assay for adenosine kinase (ADK) gene using HepaRG (AID 2283471)
In short: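 Read-out is ADK transcript level measured by qRT-PCR and normalised to three housekeeping genes. Cells are human HepaRG, dosed for 48 h at up to 100 uM in 0.5% DMSO. Gain or loss of signal is fitted against DMSO controls.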

[13] = read-out: Alpha-fetoprotein (AFP) gene, AFP (gene 174); experiment: LTEA_HepaRG_AFP: Life Technologies and Expression Analysis (LTEA) Assay for Alpha-fetoprotein (AFP) gene using HepaRG (AID 2283472)
In short: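 Measures AFP mRNA change in HepaRG after 48 h chemical exposure (8 half-log concentrations, highest 100 uM, 0.5% DMSO). Fold change relative to DMSO, fitted in both directions.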

[14] = read-out: BCL2L11 (gene 10018); experiment: LTEA_HepaRG_BCL2L11: Life Technologies and Expression Analysis (LTEA) Assay for Bcl-2 (BCL2L11) gene using HepaRG (AID 2283473)
In short: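 Read-out is BCL2L11 transcript level by qRT-PCR, normalized to three housekeeping genes and fitted bidirectionally against 0.5% DMSO vehicle. HepaRG cells received chemicals for 48 h in serum-free induction medium, 100 uM down in half-log dilutions.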

[15] = read-out: Apolipoprotein A-V (APOA5) gene, APOA5 (gene 116519); experiment: LTEA_HepaRG_APOA5: Life Technologies and Expression Analysis (LTEA) Assay for Apolipoprotein A-V (APOA5) gene using HepaRG (AID 2283474)
In short: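 Readout is APOA5 transcript level by qRT-PCR on Fluidigm dynamic arrays, normalized to three housekeeping genes. HepaRG cultures received chemicals for 48 h at up to 100 uM (half-log steps, 0.5% DMSO), with gain or loss scored relative to DMSO.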

[16] = read-out: Apoptosis regulator Bcl-2 (Homo sapiens) (UniProt P10415); experiment: LTEA_HepaRG_BCL2: Life Technologies and Expression Analysis (LTEA) Assay for Bcl-2 gene using HepaRG (AID 2283475);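 note: BCL2 transcript by TaqMan qRT-PCR normalised to ACTB GAPDH and POLR2A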
In short: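 Each chemical was tested in duplicate on HepaRG cultures held in serum-free induction medium for 48 h, highest concentration 100 uM with half-log dilutions. Transcript levels came from multiplexed qRT-PCR, normalised to housekeeping genes; activity was scored in either direction relative to DMSO.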

[17] = read-out: Bcl-2 (BID) gene, BID (gene 637); experiment: LTEA_HepaRG_BID: Life Technologies and Expression Analysis (LTEA) Assay for Bcl-2 (BID) gene using HepaRG (AID 2283476)
In short: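 Assay used HepaRG hepatic cells treated 48 h in serum-free medium with half-log dilutions from 100 uM. Endpoint: BID mRNA, qRT-PCR, normalized to ACTB/GAPDH/POLR2A.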

[18] = read-out: Caspase-3 (Homo sapiens) (UniProt P42574); experiment: LTEA_HepaRG_CASP3: Life Technologies and Expression Analysis (LTEA) Assay for cysteine-aspartic acid protease (CASP3) using HepaRG (AID 2283477)
In short: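 Read-out is CASP3 mRNA level by TaqMan qRT-PCR in human HepaRG cells after 48 h chemical exposure. Eight half-log concentrations topping at 100 uM were tested in 0.5% DMSO; gain or loss was fitted relative to DMSO.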

[19] = read-out: Cytochrome P450 (CYP24A1), CYP24A1 (gene 1591); experiment: LTEA_HepaRG_CYP24A1: Life Technologies and Expression Analysis (LTEA) Assay for Cytochrome P450 (CYP24A1) using HepaRG (AID 2283478)
In short: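 HepaRG, 48 h chemical exposure, 8-pt half-log CRC from 100 uM, 0.5% DMSO vehicle, duplicates. Endpoint: CYP24A1 mRNA by Fluidigm TaqMan qRT-PCR, normalized ACTB/GAPDH/POLR2A; gain/loss fit vs DMSO.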

[20] = read-out: Cytochrome P450 (CYP1A2), CYP1A2 (gene 1544); experiment: LTEA_HepaRG_CYP1A2: Life Technologies and Expression Analysis (LTEA) Assay for Cytochrome P450 (CYP1A2) using HepaRG (AID 2283479)
In short: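 CYP1A2 transcript induction or loss, quantified by Fluidigm qRT-PCR against three housekeeping genes, was fitted bidirectionally against 0.5% DMSO controls. Human HepaRG cells received eight half-log concentrations from 100 uM over 48 h.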

Measured: AC50

Apoptosis regulator Bcl-2 (Homo sapiens), sequence (P10415 whole entry, looked up): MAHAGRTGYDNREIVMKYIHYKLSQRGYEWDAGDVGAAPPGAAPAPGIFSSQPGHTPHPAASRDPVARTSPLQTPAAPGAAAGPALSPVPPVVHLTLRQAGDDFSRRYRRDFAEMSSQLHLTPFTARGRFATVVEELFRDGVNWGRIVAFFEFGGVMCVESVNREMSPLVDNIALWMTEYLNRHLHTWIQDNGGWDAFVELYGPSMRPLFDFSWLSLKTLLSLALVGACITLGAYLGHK
Caspase-3 (Homo sapiens), sequence (P42574 whole entry, looked up): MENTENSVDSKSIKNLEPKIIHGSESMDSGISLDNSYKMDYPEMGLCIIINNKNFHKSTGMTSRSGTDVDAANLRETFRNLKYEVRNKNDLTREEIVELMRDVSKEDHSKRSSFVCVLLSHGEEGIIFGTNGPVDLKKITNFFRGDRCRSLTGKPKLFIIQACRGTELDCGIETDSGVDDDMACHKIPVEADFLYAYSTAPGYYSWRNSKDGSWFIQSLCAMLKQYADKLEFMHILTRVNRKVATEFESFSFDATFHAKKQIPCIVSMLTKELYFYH
Broad substrate specificity ATP-binding cassette transporter ABCG2 (Homo sapiens), sequence (Q9UNQ0 whole entry, looked up): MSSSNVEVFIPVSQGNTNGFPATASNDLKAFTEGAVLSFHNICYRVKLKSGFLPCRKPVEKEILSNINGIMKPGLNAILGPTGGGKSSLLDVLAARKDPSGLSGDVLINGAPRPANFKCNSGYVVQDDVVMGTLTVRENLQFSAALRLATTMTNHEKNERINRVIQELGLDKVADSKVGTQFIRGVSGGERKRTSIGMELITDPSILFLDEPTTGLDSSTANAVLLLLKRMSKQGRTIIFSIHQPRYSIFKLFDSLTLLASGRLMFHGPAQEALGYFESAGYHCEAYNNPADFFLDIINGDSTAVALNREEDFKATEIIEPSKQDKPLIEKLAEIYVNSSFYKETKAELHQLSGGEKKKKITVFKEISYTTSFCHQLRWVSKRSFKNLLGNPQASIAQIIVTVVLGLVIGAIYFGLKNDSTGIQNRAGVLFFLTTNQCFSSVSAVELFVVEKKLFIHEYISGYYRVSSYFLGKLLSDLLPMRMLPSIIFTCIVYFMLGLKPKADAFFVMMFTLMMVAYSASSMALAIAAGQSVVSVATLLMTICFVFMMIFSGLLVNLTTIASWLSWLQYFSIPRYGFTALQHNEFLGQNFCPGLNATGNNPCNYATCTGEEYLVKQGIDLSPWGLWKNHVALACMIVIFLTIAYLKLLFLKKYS

CN=C=S
inactive: all assays above

CC1(C)C(C=C(Cl)Cl)C1C(=O)OC(C#N)c1cccc(Oc2ccccc2)c1 (stereo not given)
active: [1] 50 µM | [6] 10.8 µM | [20] 21.9 µM
inactive: all other assays above

CCN(CC)c1nc(C)cc(OP(=S)(OC)OC)n1
active: [5] 19.9 µM | [20] 38 µM
inactive: all other assays above

CC(C)Oc1cccc(NC(=O)c2ccccc2C(F)(F)F)c1
active: [1] 50 µM | [20] 80 µM
inactive: all other assays above

COC(=O)NS(=O)(=O)c1ccc(N)cc1
inactive: all assays above
